The text below walks through data of PubChem BioAssay (NCATS).

Molecules are shown by their SMILES. Results filed as inconclusive are left out. Calls of active or inactive are those of the source. The call rests on the fitted dose curve; in most records, active means well fitted curve in the direction sought with a large enough effect; inconclusive means small, poorly fitted or top-dose-only effect, or another doubt; inactive means no such curve, though single readings can be large; an effect the other way counts as inactive or inconclusive.

Test [1] is described as follows: Quantitative highthroughput screen to assess conditional lethalithy of NOMO1 cells grown in RPMI1640 with untreated serum (RPMI+s) (AID 1963876). Further: nearly all actives have a fitted effect of over 35% in size. A digest of the protocol: (§1)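 Each medium arm—HPLM with 10% dialyzed FBS, or RPMI1640 with 5 mM glucose and 10% untreated or dialyzed FBS—was screened against an 11-point, 3-fold compound titration for 48 h at 37 °C, with CellTiter-Glo luminescence as endpoint.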

Test [2] is described as follows: Quantitative highthroughput screen to assess conditional lethalithy of NOMO1 cells grown in RPMI1640 with dialyzed fetal bovine serum (RPMI+ds) (AID 1963877). Further: nearly all actives have a fitted effect of over 30% in size. On viability: series mostly up to about 46 µM. In a few lines: as §1
Test [3] can be described thus: Quantitative highthroughput screen to assess conditional lethalithy of NOMO1 cells grown in Human Plasma-Like Medium with dialyzed fetal bovine serum (HPLM+ds) (AID 1963878). Further: nearly all actives have a fitted effect of over 35% in size. A digest of the protocol:
as §1

Test [4] can be described thus: Quantitative highthroughput screen to assess conditional lethalithy of P12 Ichikawa cells grown in Human Plasma-Like Medium with dialyzed fetal bovine serum (HPLM+ds) (AID 1963879). Further: nearly all actives have a fitted effect of over 35% in size. On viability: series mostly up to about 46 µM. Particulars: Potency: viability. In a few lines: as §1
The nature of test [5]: Quantitative highthroughput screen to assess conditional lethalithy of P12 Ichikawa cells grown in RPMI1640 with dialyzed fetal bovine serum (RPMI+ds) (AID 1963880). Further: nearly all actives have a fitted effect of over 35% in size. The conditions noted are these: Potency: P12-Ichikawa viability. In a few lines:
as §1

Test [6] can be described thus: Quantitative highthroughput screen to assess conditional lethalithy of P12 Ichikawa cells grown in RPMI1640 with untreated serum (RPMI+s) (AID 1963881). Further: nearly all actives have a fitted effect of over 35% in size. On viability: series mostly up to about 46 µM. The conditions noted are these: Potency: viability. A digest of the protocol: as §1
The nature of test [7]: Quantitative highthroughput screen to assess conditional lethalithy of SEM cells grown in Human Plasma-Like Medium with dialyzed fetal bovine serum (HPLM+ds) (AID 1963882). Further: nearly all actives have a fitted effect of over 35% in size. On viability: series mostly up to about 46 µM. In a few lines:
as §1

Test [8] can be described thus: Quantitative highthroughput screen to assess conditional lethalithy of SEM cells grown in RPMI1640 with unreated serum (RPMI+s) (AID 1963883). Further: nearly all actives have a fitted effect of over 35% in size. In a few lines: as §1
Potency means the concentration at half of the fitted maximal effect.

As to `CC1CC2C3CCC4=CC(=O)C=C[C@]4(C)[C@@]3(F)[C@@H](O)C[C@]2(C)[C@@]1(O)C(=O)CO` (some centres not stated), the Potency entry in test [1], in test [2] and in test [3] was “inactive” each time.

In the case of `COC(=O)N[C@H](C(=O)N1CCC[C@@H]1c1ncc(-c2ccc(-c3ccc(-c4cnc([C@@H]5CCCN5C(=O)[C@@H](NC(=O)OC)C(C)C)[nH]4)cc3)cc2)[nH]1)C(C)C`, the Potency result in test [1], in test [2], in test [3], in test [4], in test [5] and in test [6] was “inactive” throughout. Besides, in test [7], the Potency result was “inactive”.

`CC[C@]1(O)C[C@@H]2CN(CCc3c([nH]c4ccccc34)[C@@](C(=O)OC)(c3cc4c(cc3OC)N(C=O)[C@@H]3C45CCN4CC=C[C@](CC)([C@H]45)[C@@H](OC(C)=O)[C@]3(O)C(=O)OC)C2)C1` (some centres not stated): the Potency result in test [1], in test [2], in test [3], in test [4], in test [5] and in test [6] was “inactive” throughout.

As to `CCOC(=O)[C@H](CCc1ccccc1)N[C@@H](C)C(=O)N1CCCC1C(=O)O` (some centres not stated), the Potency result in test [1], in test [2], in test [3], in test [4], in test [5] and in test [6] was “inactive” each time. Further, the Potency result in test [7] and in test [8] was “inactive” throughout.

Consider `CCN(CC)CCNC(=O)c1c(C)[nH]c(C=C2C(=O)Nc3ccc(F)cc32)c1C`, for which the Potency in test [1] is 0.303 µM (active); in test [2], 0.303 µM (active); in test [3], 0.171 µM (active); in test [4], 0.27 µM (active); in test [5], 0.34 µM (active); in test [6], 0.481 µM (active).

On to `CN(CC=CC#CC(C)(C)C)Cc1cccc2ccccc12`, for which the Potency entry in test [1], in test [2], in test [3], in test [4], in test [5] and in test [6] was “inactive” throughout. The Potency result in test [7] and in test [8] was “inactive” in each case.

Regarding `COc1cc2ncnc(Nc3ccc(F)c(Cl)c3)c2cc1NC(=O)C=CCN1CCCCC1`, the Potency result in test [1] and in test [2] was “inactive” throughout.

With `CCC(=O)OCC(=O)[C@@]1(OC(=O)CC)[C@@H](C)C[C@@H]2[C@H]3CCC4=CC(=O)C=C[C@]4(C)[C@@]3(F)[C@@H](O)C[C@@]21C`, the Potency is 7.43 µM (active) in test [1]; 5.9 µM (active) in test [2]; 1.66 µM (active) in test [3]; 5.9 µM (active) in test [4]; 2.35 µM (active) in test [5]; 4.69 µM (active) in test [6].

Regarding `O=C(NCc1ccccc1)[C@H](Cc1ccccc1)NC(=O)[C@@H]1O[C@@H]1C(=O)NCCc1ccc(O)cc1`, the Potency result in test [1], in test [2], in test [3], in test [4], in test [5] and in test [6] was “inactive” throughout. In addition, the Potency result in test [7] is “inactive”.

On to `C#C[C@]1(O)CC[C@H]2[C@H]3CCc4cc(OC)ccc4[C@H]3CC[C@@]21C`, for which the Potency entry in test [1], in test [2], in test [3], in test [4], in test [5] and in test [6] was “inactive” throughout. For the same molecule, the Potency result in test [7] and in test [8] was “inactive” each time.

Consider `CO[C@H]1/C=C\O[C@@]2(C)Oc3c(C)c(O)c4c(O)c(c(C=NN5CCN(C6CCCC6)CC5)c(O)c4c3C2=O)NC(=O)C(C)=CC=C[C@H](C)[C@H](O)[C@@H](C)[C@@H](O)[C@@H](C)[C@H](OC(C)=O)[C@H]1C`, for which the Potency is 1.66 µM (active) in test [1]; 2.64 µM (active) in test [2]; 2.35 µM (active) in test [3]; 2.64 µM (active) in test [4]; 2.64 µM (active) in test [5].

On to `CC[C@H]1CN2CCc3cc(OC)c(OC)cc3[C@H]2C[C@@H]1C[C@@H]1NCCc2cc(OC)c(OC)cc21`, for which the Potency is 0.469 µM (active) in test [1]; 0.469 µM (active) in test [2]; 0.526 µM (active) in test [3]; 0.209 µM (active) in test [4]; 0.418 µM (active) in test [5]; 0.235 µM (active) in test [6]. In addition, the Potency was 0.166 µM (active) in test [7] and 0.235 µM (active) in test [8].

Turning to `CCC=CC[C@H]1C(=O)CC[C@@H]1CC(=O)OC`, the Potency entry in test [1], in test [2], in test [3], in test [4], in test [5] and in test [6] was “inactive” throughout.

Take `O=c1ccc2ccc(O)c(O)c2o1`: the Potency result in test [1], in test [2] and in test [3] was “inactive” throughout.

Consider `CC(C)OC(=O)CCCC=CC[C@@H]1[C@H](C=C[C@@H](O)COc2cccc(C(F)(F)F)c2)[C@H](O)C[C@@H]1O`, for which, in test [1], the Potency was 33.2 µM (active).

As to `CC=C(C(=CC)c1ccc(O)cc1)c1ccc(O)cc1`, the Potency entry in test [1], in test [2], in test [3], in test [4], in test [5] and in test [6] was “inactive” each time.

`CO[C@H]1C[C@@H]2CC[C@@H](C)[C@@](O)(O2)C(=O)C(=O)N2CCCC[C@@H]2C(=O)O[C@H]([C@H](C)C[C@@H]2CC[C@H](OP(C)(C)=O)[C@H](OC)C2)CC(=O)[C@H](C)C=C(C)[C@@H](O)[C@@H](OC)C(=O)[C@H](C)C[C@H](C)C=CC=CC=C1C`: the Potency result in test [1] and in test [2] was “inactive” throughout.

Turning to `CC(C)CN(C[C@H](O)[C@H](Cc1ccccc1)NC(=O)O[C@H]1CCOC1)S(=O)(=O)c1ccc(N)cc1`, the Potency result in test [1], in test [2] and in test [3] was “inactive” in each case.

In the case of `CC[C@H]1OC(=O)[C@H](C)[C@@H](O[C@H]2C[C@@](C)(OC)[C@@H](O)[C@H](C)O2)[C@H](C)[C@@H](O[C@@H]2O[C@H](C)C[C@H](N(C)C)[C@@H]2O)[C@](C)(O)C[C@@H](C)CN(C)[C@H](C)[C@@H](O)[C@]1(C)O`, the Potency entry in test [1] and in test [2] was “inactive” each time.
